# Assay outcomes (PubChem BioAssay)
# TDP1 cell noCPT – qHTS for Inhibitors of human tyrosyl-DNA phosphodiesterase 1 (TDP1): qHTS in cells in absence of CPT. 15% of 420,000 active. DT40 Tdp1-/- hTDP1 cells, no CPT, ATP luminescence, 48 h. Potency, µM (highest dose often 46.2 µM), inactives show at the top dose activity change, negative = growth inhibition, hits mostly inhibitors. AID 686978, 2013; also: potency is read from the fitted curve at half-maximal effect; nearly all actives have a fitted effect of over 55% in size
#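 Stably hTDP1-transfected Tdp1-null chicken DT40 cells were treated with library compounds minus camptothecin and grown for at least 48 hr at 37 °C, after which cellular ATP was quantified by luminescence.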
# IL1B secr inh – blocks inflammasome-driven IL-1 beta release. THP-1 LPS/ATP IL-1B secretion, AlphaLISA, 16 h; active compounds read low. activity change, % at 57.5 µM. 4.7% of 360,000 active; in the data active = activity change below about -50%; inconclusive = mostly about -30% to -49%
#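 THP-1 cells pretreated 1 hr with compounds (up to 57.5 uM final), then stimulated with LPS (250 ng/mL final) plus ATP (1.25 mM final); secreted IL-1B measured by AlphaLISA after 16 hr, decreased signal indicating inhibition.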
# HT1080 IDH1KD tx – toxicity to HT-1080 IDH1 knockdown cells (counter line); 2% of 360,000 active; AID 686971; Potency, µM (doses to about 46.1 µM), inactives show top-dose activity, negative = toxicity, actives largely listed as cytotoxic; HT-1080 IDH1 knockdown viability, ATP luminescence, 48 h;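 also: potency is read from the fitted curve at half-maximal effect; 0% = DMSO wells and -100% = cell-free medium wells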
#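 Assay cells: HT-1080 with IDH1 knockdown, 750 per well, RPMI/5% FBS. Exposure: 48 h at 37 °C following 2 h pre-incubation. Read: CellTiter-Glo luminescence; fitted concentration-response, curve class assigned.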
# TDP1 cell CPT – growth inhibition of DT40 Tdp1-/-;hTDP1 cells with camptothecin (screen for TDP1 inhibitors) | chicken DT40 Tdp1-/-;hTDP1 cells + 20 nM CPT, ATP luminescence, 48 h | Potency, µM (titrated, usually from 46.2 µM), for inactives: at the highest dose activity change, negative = growth inhibition, hits mostly inhibitors | 12% of 420,000 active; also: potency is read from the fitted curve at half-maximal effect; nearly all actives have a fitted effect of over 55% in size
#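 Cell growth measured by CellTiter-Glo luminescence after a minimum 48 h, 37 C compound exposure with 20 nM CPT in Tdp1-knockout DT40 cells stably expressing hTDP1, seeded 400/well; qHTS titration format.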
# HT1080NT lethal – kills 2HG-producing HT-1080-NT fibrosarcoma cells; HT-1080-NT fibrosarcoma viability, CellTiter-Glo ATP luminescence, 48 h; AID 686970; 1.6% of 360,000 active; Potency, µM (highest dose often 46.1 µM), inactives show top-dose activity, negative = less viability, hits mostly cytotoxic;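 also: NT is the 2HG producing partner of a matched IDH1 knockdown line; potency is read from the fitted curve at half-maximal effect; 0% = DMSO-treated cells and -100% = media-only wells without cells; nearly all actives have a fitted effect of over 55% in size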
#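 Compounds were tested in concentration-response format on HT-1080-NT cells for 48 hours at 37 degrees C. Cell viability came from CellTiter-Glo luminescence; curves were classified by r2, response magnitude and activity.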
# * = called active by the depositor; u = inconclusive; x = not tested or not shown; [ ] = another dose, or the depositor's remark. Shown are actives, neighbours in structure and some others; about 19% of the full set was active somewhere. Unless noted, calls follow the shape of the dose curve; as a rule, active = well fitted curve in the direction sought with a large enough effect; inconclusive = small, poorly fitted or top-dose-only effect, or another doubt; inactive = no such curve, though single readings can be large; an effect the other way counts as inactive or inconclusive. Unless noted, % is scaled to controls: 0 for no effect and ±100 for the full control effect.
SMILES,TDP1 cell noCPT,IL1B secr inh,HT1080 IDH1KD tx,TDP1 cell CPT,HT1080NT lethal
CCC(CC)c1ncc[nH]1,-13%,0,5%,-5%,4%
S=c1[nH]nc(C2CC2c2ccc(Cl)cc2)n1-c1ccc(Cl)cc1 (stereo not given),u,-102*,-11%,u,-7%
CCCCCC(CC(=O)NO)C(=O)NC(C(=O)N1CCCC1CO)C(C)C (stereo not given),1.8µM*,-13,-20%,2.6µM*,-10%
CCC[C@H]1CN(Cc2cccnc2)C(=O)[C@@H]1CC(=O)Nc1ccc(Br)cc1,u,-22,-15%,-30%,2%
CCCCNC(=O)C(Cc1ccccc1)NS(=O)(=O)c1ccc2c(c1)c(=O)n(C)c(=O)n2C (stereo not given),-24%,22,-2%,22%,0%
COc1cccc(C(=O)NC(C)c2ccc(-c3ccccc3)cc2)c1OC (stereo not given),u,-64*,-29%,u,-10%
CC(=O)Nc1ccc(NC(=O)c2ccc(CN3CCc4ccccc4C3)cc2)cc1,u,22,u,-28%,u
COc1cc(/C=C/C(=O)OCC(=O)NC(C)c2ccccc2)cc(OC)c1OC (stereo not given),-22%,u,5%,11%,0%
CCCOc1ccccc1/C=C(\C#N)C(=O)Nc1cccnc1,-11%,-15,15%,-3%,u
O=C1c2ccccc2C(=O)N1c1cccc(O)c1,2%,x,x,-1%,x
CC(C)(C)Cc1c(-c2ccc(C#N)cc2)nc2c(Cl)cc(C(F)(F)F)cn12,u,31,u,18µM*,u
Cc1nc2c(c(=O)n1CCC1=CCCCC1)c1nc3ccccc3nc1n2/N=C/c1ccco1,23µM*,-16,17%,16µM*,1%
Cc1cc(C)c(S(=O)(=O)Nc2cc(-c3cn4ccccc4n3)ccc2C)cc1C,21µM*,x,x,21µM*,x
CCOc1ccc(CCNC(=O)CCc2cn(Cc3ccc(C)cc3)c3ccccc23)cc1,12µM*,x,x,u,x
O=C(CN1C(=O)COc2ccccc2C1=O)c1ccc2c(c1)OCCO2,2%,-3,8%,3%,12%
COc1cc(OC)c(NC(=O)c2c(C)oc3nc(C)nc(N4CCOCC4)c23)cc1Cl,-15%,x,x,-4%,x
COc1ccc(C)cc1NC(=O)CNC(c1ccccc1)c1ccc(C)cc1 (stereo not given),3.3µM*,115,5.2µM*,3.3µM*,u
COCCCNC(=S)N1CCCN(c2nc3cc(C)ccc3cc2C#N)CC1,u,-16,-1%,u,0%
Cc1ccc(C)c(N(CC(=O)N2CCCC2)S(C)(=O)=O)c1,4%,-6,3%,4%,-2%
C(=N\Nc1ncnc2nc[nH]c12)/c1cccs1,2%,-74*,-4%,2%,-8%
Cc1onc(-c2ccccc2)c1C(=O)N1CCc2ccccc21,u,17,9%,u,3%
C=CCOC(=O)C1=C[C@H](c2ccc(Br)cc2)C[C@H](OCc2ccc(CO)cc2)O1,-7%,37,1%,-26%,2%
O=C(/C=C/c1ccccc1)N(c1ccccn1)C1CCCCC1,u,4,2%,u,9%
O=C(c1ccccn1)N(Cc1ccco1)C1(C(=O)NC2CCCC2)CCCCC1,u,-14,20%,-28%,13%
COc1cc([N+](=O)[O-])cc(/C=N/NC(=O)CSc2ccccn2)c1O,u,26,u,u,u
SMILES,TDP1 cell noCPT,IL1B secr inh,HT1080 IDH1KD tx,TDP1 cell CPT,HT1080NT lethal
COc1ccc(-c2nc3c(c(SCC(=O)Nc4cccc(O)c4)n2)Cc2c(CO)cnc(C)c2O3)cc1,18µM*,39,0%,u,2%
COc1ccc(CCNC(=O)c2cc3c(=O)n4ccccc4nc3n(CC3CCCO3)c2=N)cc1 (stereo not given),26µM*,-10,4%,21µM*,2%
COc1ccc(N2CCN(C(=O)c3c4c(nc5ccccc35)C(=O)N(C3CCCCC3)C4)CC2)cc1,16µM*,x,x,15µM*,x
CCOC(=O)C1CCCN(C(=O)c2ccc(C)c(NC(=O)c3nsc4ccccc34)c2)C1 (stereo not given),18µM*,x,x,u,x
CCc1ccc(NC(=O)C2CCN(S(=O)(=O)c3ccc4c(c3)N(C(C)=O)CCO4)CC2)cc1,18µM*,11,0%,-28%,-3%
O=C(COc1ccccc1C(=O)Nc1ccccc1)NC1CCCCC1,u,x,-18%,u,-21%
CCOC(=O)c1[nH]c(C)c(C(=O)NC(CC)Cc2ccccc2)c1C (stereo not given),16µM*,x,x,u,x
CN(C)C(=O)c1cc(C(=O)c2ccc(C(F)(F)F)cc2)c[nH]1,u,1,-2%,-26%,-2%
CCN(CC)C(=O)c1sc2c(c1C)c(=O)n(CCc1ccccc1)c(=O)n2Cc1cccc(Cl)c1,15µM*,x,x,23µM*,x
Cc1ccc(C)c(Nc2nc3c(S(=O)(=O)c4ccc(Br)cc4)nnn3c3ccsc23)c1,21µM*,x,x,18µM*,x
COc1cccc(NC(=S)N(CCCN2CCCC2)Cc2ccco2)c1,-5%,-1,-16%,-11%,-27%
CCn1c(=N)n(CC(O)c2ccco2)c2ccccc21 (stereo not given),-15%,-9,-3%,-7%,-14%
COc1ccc(S(N)(=O)=O)cc1C(=O)OCC(=O)N1CCCC(C)C1 (stereo not given),-4%,3,8%,0%,2%
Cc1ccc(C(OCCN(C)C)c2cccc(C(F)(F)F)c2)cc1 (stereo not given),23µM*,-67*,-20%,23µM*,-20%
Cc1[nH]nc(-c2ccc(OCc3cnn(-c4ccccc4)c3)cc2O)c1Oc1ccccc1F,21µM*,27,u,u,u
COc1cc(C(=O)Nc2cc3c(cc2N2CCCCC2)n(C)c(=O)n3C)cc(OC)c1OC,15µM*,-1,1%,21µM*,u
CCc1cccc(NC(=O)CN2C(=O)COc3ccc(S(=O)(=O)Nc4ccccc4)cc32)c1,23µM*,x,x,u,x
Cc1noc(C)c1C(=O)N1CCC2(CCN(Cc3nccs3)CC2)CC1,-9%,x,x,2%,x
CN1/C(=C\C(=O)CSc2nnc(NCc3ccccc3)s2)C(C)(C)c2ccccc21,u,2,-13%,15µM*,-6%
Clc1cccc(-c2nc(NCc3cccnc3)c3ccccc3n2)c1,-23%,-58*,u,-5%,u
